# Tgondii IFNg: T. gondii growth inhibition with IFN-gamma, primary screen, cell-based; Toxoplasma gondii growth in IFN-gamma-treated host cells; stronger effect = lower value; activity change, negative = inhibition, % (test concentration not listed); AID 1259416, 2018; actives 3.8% (n = 69,000); in the data active = activity change below about -70%, passing the limit was not always enough;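 note: host cells are HeLa cells infected with Toxoplasma gondii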
# The depositor's hits bear a star; i = inactive. Shown is part of a subset that was picked to be rich in hits.
SMILES,Tgondii IFNg
Cc1cccc(S(=O)(=O)N2CC[C@@H]3[C@@H](CO)Nc4ccc(-c5ccccc5F)cc4[C@@H]32)c1,-48
Cc1cnc(N2C[C@@H]3OCC(=O)N(CC4CC4)[C@H]3C2)nc1,-50
Cc1c(CNC(=O)c2cc(COc3ccccc3F)[nH]n2)oc2ccccc12,-47
O=C(Cn1c(=O)ccc2cc(S(=O)(=O)N3CCCC3)ccc21)N1CCN(c2ccccc2)CC1,85
CC(C)C(C)NC(=O)c1ncn2c1CN(CC1CC1)S(=O)(=O)c1ccccc1-2 (stereo not drawn),-13
CCc1nc(C)sc1CNC(C)Cn1nc(C)cc1C (stereo not drawn),-3
CC[C@@H]1N(Cc2nccs2)CCC[C@@]12CCC(=O)N2C,1
Cc1oc(C2CCN(C(=O)Nc3cccc(Cl)c3C)CC2)nc1C(=O)N1CCCC1,34
CSc1ccc(C(=O)C2CCCN(C(=O)CCc3n[nH]c(C)n3)C2)cc1 (stereo not drawn),-3
COc1ccc(C#Cc2cccc(-c3nc(C(=O)N4CCN(Cc5ccccc5)CC4)cc4c3[C@@H](CCO)N(S(=O)C(C)(C)C)C4)c2)cc1OC (stereo partly drawn),-48
Cc1ccc(CCNC(=O)c2cc3cc(S(=O)(=O)N(C)C)ccc3n2Cc2ccncc2)cc1,38
COc1ccc(C(=O)NCCc2csc(-c3ccccc3)n2)cc1OC,i
CCN1c2ccc(C)cc2C(=O)NC12CCN(C(=O)Cc1ccc(C)cc1)CC2,-9
NC(=O)c1ccccc1O,11
COc1ccccc1N1CCN(C2CCCN(C(=O)c3ccc(=O)[nH]c3)C2)CC1 (stereo not drawn),2
COc1ccc(C(=O)/C=C/c2ccc(OC(=O)c3cc(OC)c(OC)c(OC)c3)cc2)cc1,-25
Cc1cccn2cc(C(=O)N3CCCC4(CN(C)C(=O)O4)C3)nc12 (stereo not drawn),-3
CCN1C(=O)CCc2cc(NC(=O)c3ccc(C)cc3)ccc21,-16
COc1cc(C(=O)c2ccccc2C#N)cc(OC)c1OC,-64
COC(=O)C[C@H]1CC[C@@H]2[C@@H](COc3ccc(NC(=O)Nc4cccc(C#N)c4)cc3C(=O)N2C)O1,-79*
C[C@H]1CN([C@@H](C)CO)C(=O)Cc2cc(NC(=O)C3CCCCC3)ccc2O[C@H]1CN(C)Cc1ccc(Cl)c(Cl)c1,-54
CC(C)[C@H](C(=O)Nc1ccc(C(=O)NO)cc1)c1ccccc1,-83*
Clc1ccc(CCC(Cn2ccnc2)Sc2c(Cl)cccc2Cl)cc1 (stereo not drawn),-86*
CC(=O)[C@H]1CCC2C3CC=C4C[C@@H](OC(=O)CCC(=O)O)CC[C@]4(C)C3CC[C@@]21C (stereo partly drawn),-1
COc1ccc(CNC(=O)Cn2c(=O)cc(-c3nc(C4CC4)no3)c3ccccc32)cc1,14
SMILES,Tgondii IFNg
COc1ccccc1CC(=O)N1CCCC1c1cc2nc(C)cc(C(F)(F)F)n2n1 (stereo not drawn),-21
CC(=O)[C@@]1(O)CC[C@H]2[C@@H]3CCC4=CC(=O)CC[C@]4(C)[C@H]3CC[C@@]21C,8
COc1cccc(-c2nc3cnccn3c2NCCC(=O)N2CCCC(C)C2)c1 (stereo not drawn),161
CC(=O)c1cc(C(=O)NC2CCN(Cc3cccc(F)c3)CC2)cs1,-31
Cc1c[nH]c(CN2CCCC(CCc3ccccc3F)C2)c(C)c1=O (stereo not drawn),-89*
CCN1c2cc(C)ccc2-n2cccc2C12CCN(C(=O)Nc1ccccc1C)CC2,15
CCN1c2cc(C)ccc2-n2cccc2C12CCN(C(=O)Nc1ccc(C)cc1Cl)CC2,107
CCOc1ccccc1CN(C)Cc1cc(-c2ccncc2)no1,21
CCOc1ccc(C(=O)NCCc2sc(-c3ccc(Cl)cc3)nc2C)cc1,-82*
C[C@@H]1CN([C@@H](C)CO)C(=O)c2cc(NC(=O)C3CCCCC3)ccc2O[C@@H]1CN(C)Cc1ccc2c(c1)OCO2,25
CC(C)Nc1ncnc2c1cnn2-c1ccc(Cl)cc1,-73*
COc1ccc([C@@H]2C[C@H](NC(C)=O)C[C@H](CC(C)C)O2)c(OC)c1OC,-1
CN(Cc1nccn1C)c1ccc(-c2nccn2C)nn1,-3
CCOc1ccc2[nH]c(=O)c(CN(C)Cc3cc(C)on3)cc2c1,-18
CC(C)n1cccc1CN(Cc1ccccn1)C1CC(C)(C)NC(C)(C)C1,-3
Cc1ccc(CNC(=O)CN2C(=O)CCc3cc(Br)ccc32)cc1,-57
c1ccc(CNc2nc(NCc3ccccc3)c3ccccc3n2)cc1,-108*
COc1ccccc1C(=O)N1CCN(S(=O)(=O)c2cc3c4c(c2)CCC(=O)N4CCC3)CC1,25
CCOCC1CN(Cc2ccoc2)Cc2ncn(CC3CC3)c21 (stereo not drawn),94
CSc1ccc(CNC(=O)Cn2c(=O)cc(-c3nc(C4CC4)no3)c3ccccc32)cc1,-12
CC(C)Cc1n[nH]c(CSc2ccccc2)n1,-58
Cc1cccn2c(CC(=O)N3CCCC3Cn3cccn3)cnc12 (stereo not drawn),-5
COc1ccc(CN(CCN(C)C)c2ccccn2)cc1,0
c1ccc(-c2nnc(-c3nc(NCCN4CCOCC4)c4ccccc4n3)o2)cc1,-48
Cc1onc(-c2ccccc2)c1CNC(=O)c1ccccc1,29
CCOc1ccc2nc(SCC(=O)c3ccc(F)cc3)sc2c1,-79*

# Screening results deposited in PubChem BioAssay by Broad Institute.
